From ChEMBL document CHEMBL3988442, “University of Dundee, Small-Polar-MMV Screening Library” (2021) come the findings set out here.

For some of these results: Results with a measured potency or affinity are listed apart.

Holding throughout (design): scale not given: direction of the effect not stated beside the values
Assay [1] has as its target Protein translocase subunit SecA (Escherichia coli (strain K12)) (UniProt P10408). As to the kind of experiment: Assay to Identify E. coli SecA ATPase Inhibitors. The format is functional. The note with it: 30 µM.
Assay [2] has as its target T1, Ubiquitin-activating enzyme e1, putative (Leishmania donovani (strain BPK282A1)) (UniProt E9BSI1).
T1 sequence (whole entry): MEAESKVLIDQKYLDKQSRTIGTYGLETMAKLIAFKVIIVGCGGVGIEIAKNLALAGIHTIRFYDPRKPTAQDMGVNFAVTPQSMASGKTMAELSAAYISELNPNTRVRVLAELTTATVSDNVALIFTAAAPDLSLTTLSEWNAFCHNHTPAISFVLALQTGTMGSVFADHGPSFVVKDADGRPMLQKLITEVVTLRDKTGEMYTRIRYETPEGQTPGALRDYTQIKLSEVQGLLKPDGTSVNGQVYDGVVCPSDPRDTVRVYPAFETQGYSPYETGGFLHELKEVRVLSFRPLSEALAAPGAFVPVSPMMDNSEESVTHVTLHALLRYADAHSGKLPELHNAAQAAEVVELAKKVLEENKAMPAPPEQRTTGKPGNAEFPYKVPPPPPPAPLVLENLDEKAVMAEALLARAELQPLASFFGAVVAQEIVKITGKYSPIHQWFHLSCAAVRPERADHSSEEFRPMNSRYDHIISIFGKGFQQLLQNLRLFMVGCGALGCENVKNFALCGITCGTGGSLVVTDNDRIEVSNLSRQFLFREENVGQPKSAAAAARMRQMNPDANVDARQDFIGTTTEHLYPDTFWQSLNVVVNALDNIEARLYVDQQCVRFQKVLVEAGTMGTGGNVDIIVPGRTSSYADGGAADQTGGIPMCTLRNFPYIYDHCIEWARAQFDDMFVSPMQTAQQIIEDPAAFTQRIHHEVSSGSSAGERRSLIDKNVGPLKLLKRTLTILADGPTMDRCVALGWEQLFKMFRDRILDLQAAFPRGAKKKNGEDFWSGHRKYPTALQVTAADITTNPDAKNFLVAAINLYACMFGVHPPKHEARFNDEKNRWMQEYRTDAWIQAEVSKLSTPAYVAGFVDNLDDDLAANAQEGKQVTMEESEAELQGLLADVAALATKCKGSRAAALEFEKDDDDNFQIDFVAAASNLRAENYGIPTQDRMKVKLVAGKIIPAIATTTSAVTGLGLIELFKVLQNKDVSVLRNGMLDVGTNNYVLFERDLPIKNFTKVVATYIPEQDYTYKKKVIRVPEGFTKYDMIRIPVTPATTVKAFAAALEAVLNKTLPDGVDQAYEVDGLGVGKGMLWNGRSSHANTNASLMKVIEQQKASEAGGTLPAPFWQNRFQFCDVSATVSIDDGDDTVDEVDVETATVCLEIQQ
As to the kind of experiment: Leishmania donovani Ubiquitin Activating Enzyme (LdE1). The format is functional. The conditions noted are these: 30 µM.

Assay [3] has as its target AMP-activated protein kinase, AMPK (Homo sapiens) (UniProt P54646+O43741+P54619+Q9UGJ0+Q9Y478+Q13131+Q9UGI9). Put plainly: AMP-dependent Kinase enzyme assay. An in vitro enzyme assay that detects ADP turnover that is directly proportional to AMPK activity. This uses naive AMPK that is activated during the assay with MK-8722. The format is functional. The conditions noted are these: 30 µM.

Assay [4] concerns the target Sialic acid-binding Ig-like lectin 9 (Homo sapiens) (UniProt Q9Y336). As to the kind of experiment: Hs-Siglec9 ALPHAscreen SOP 20170721. The conditions noted are these: 10 µM.
The test system of a further assay is Trypanosoma cruzi. As to the kind of experiment: Trypanosoma cruzi phosphomannomutase and mannose-1-phosphate guanylyltransferase assay. It counts as functional. The note with it: 10 µM.
Assay [5] deals with T2, Arginase-2, mitochondrial (Homo sapiens) (UniProt P78540).
T2 sequence (whole entry): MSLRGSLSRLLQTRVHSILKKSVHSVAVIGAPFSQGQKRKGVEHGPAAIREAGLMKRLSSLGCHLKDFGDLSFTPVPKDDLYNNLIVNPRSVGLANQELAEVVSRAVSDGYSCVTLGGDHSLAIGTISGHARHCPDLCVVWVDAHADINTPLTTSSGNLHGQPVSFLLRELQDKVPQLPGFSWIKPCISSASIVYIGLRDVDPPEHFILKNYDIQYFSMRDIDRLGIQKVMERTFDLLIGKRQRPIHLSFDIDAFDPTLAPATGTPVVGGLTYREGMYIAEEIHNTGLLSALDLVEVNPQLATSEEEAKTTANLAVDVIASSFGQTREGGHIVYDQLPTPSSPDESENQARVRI
As to the kind of experiment: in vitro enzyme assay to detect the production of urea directly proportional to the activity of Arginase II. Also: in the data most compounds retested in dose-response had high values. The conditions noted are these: 33.3 µM. The format is functional.

Assay [6] concerns the target T3, Proteasome subunit beta (Trypanosoma cruzi) (UniProt O96673).
T3 sequence (whole entry): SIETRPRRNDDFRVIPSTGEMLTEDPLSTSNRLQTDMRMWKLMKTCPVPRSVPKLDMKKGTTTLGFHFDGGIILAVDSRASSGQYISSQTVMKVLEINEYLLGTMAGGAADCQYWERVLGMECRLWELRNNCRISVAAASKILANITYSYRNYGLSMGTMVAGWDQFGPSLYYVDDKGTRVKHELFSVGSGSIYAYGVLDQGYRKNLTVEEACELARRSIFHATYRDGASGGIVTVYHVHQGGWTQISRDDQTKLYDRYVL
As to the kind of experiment: Trypanosoma cruzi proteasome chymotrypsin-like activity (TcProtChymo) assay. Also: in the data most compounds retested in dose-response had high values. The format is functional. The note with it: 9.37 µM.

The species entered for a further assay is Homo sapiens. As to the kind of experiment: To identify inhibition of the IFN signalling (Jak-Stat) pathway via expression of an eGFP reporter gene under the control of an IFN-stimulated response element (ISRE) containing MxA promoter. It counts as functional. The note with it: 30 µM.
Assay [7] addresses T4, Tyrosyl-tRNA synthetase, putative (Trypanosoma cruzi (strain CL Brener)) (UniProt Q4DSP6).
T4 sequence (whole entry): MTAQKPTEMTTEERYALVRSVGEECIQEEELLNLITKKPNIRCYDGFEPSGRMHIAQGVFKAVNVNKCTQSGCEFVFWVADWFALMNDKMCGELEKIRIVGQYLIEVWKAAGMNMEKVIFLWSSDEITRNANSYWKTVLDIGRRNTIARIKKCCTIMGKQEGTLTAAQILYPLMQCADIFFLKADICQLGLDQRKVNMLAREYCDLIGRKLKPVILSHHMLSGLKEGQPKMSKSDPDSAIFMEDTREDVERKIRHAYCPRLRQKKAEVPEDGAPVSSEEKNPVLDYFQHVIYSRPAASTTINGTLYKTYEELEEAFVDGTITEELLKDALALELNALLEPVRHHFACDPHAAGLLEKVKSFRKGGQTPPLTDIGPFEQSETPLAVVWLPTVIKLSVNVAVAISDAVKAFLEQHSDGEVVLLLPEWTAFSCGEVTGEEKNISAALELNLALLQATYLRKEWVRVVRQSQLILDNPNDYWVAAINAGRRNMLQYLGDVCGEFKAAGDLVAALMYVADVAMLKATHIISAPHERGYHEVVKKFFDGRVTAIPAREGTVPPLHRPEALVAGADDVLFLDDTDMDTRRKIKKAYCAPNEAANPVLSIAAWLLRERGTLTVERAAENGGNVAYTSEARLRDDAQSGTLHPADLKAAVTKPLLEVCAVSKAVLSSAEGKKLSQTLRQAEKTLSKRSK
Put plainly: Trypanosoma cruzi tyrosyl tRNA synthetase (TcYRS) _High Tyrosine SOP. Also: in the data most compounds retested in dose-response had high values. The format is functional. The note with it: 30 µM.

In assay [8] the target is T4, Tyrosyl-tRNA synthetase, putative (Trypanosoma cruzi (strain CL Brener)). As to the kind of experiment: Trypanosoma cruzi tyrosyl tRNA synthetase (TcYRS) SOP. The format is functional. The note with it: 30 µM.
Assay [9] has as its target Chromo domain-containing protein 1 (Saccharomyces cerevisiae (strain ATCC 204508 / S288c) (Baker's yeast)) (UniProt P32657). Put plainly: ScCHD-1 Enzyme Inhibition Assay. Also: in the data most compounds retested in dose-response had high values. The format is functional. The note with it: 30 µM.

Sequence of Chromo domain-containing protein 1 (Saccharomyces cerevisiae (strain ATCC 204508 / S288c) (Baker's yeast)) (P32657 whole entry, the tested form may be a part): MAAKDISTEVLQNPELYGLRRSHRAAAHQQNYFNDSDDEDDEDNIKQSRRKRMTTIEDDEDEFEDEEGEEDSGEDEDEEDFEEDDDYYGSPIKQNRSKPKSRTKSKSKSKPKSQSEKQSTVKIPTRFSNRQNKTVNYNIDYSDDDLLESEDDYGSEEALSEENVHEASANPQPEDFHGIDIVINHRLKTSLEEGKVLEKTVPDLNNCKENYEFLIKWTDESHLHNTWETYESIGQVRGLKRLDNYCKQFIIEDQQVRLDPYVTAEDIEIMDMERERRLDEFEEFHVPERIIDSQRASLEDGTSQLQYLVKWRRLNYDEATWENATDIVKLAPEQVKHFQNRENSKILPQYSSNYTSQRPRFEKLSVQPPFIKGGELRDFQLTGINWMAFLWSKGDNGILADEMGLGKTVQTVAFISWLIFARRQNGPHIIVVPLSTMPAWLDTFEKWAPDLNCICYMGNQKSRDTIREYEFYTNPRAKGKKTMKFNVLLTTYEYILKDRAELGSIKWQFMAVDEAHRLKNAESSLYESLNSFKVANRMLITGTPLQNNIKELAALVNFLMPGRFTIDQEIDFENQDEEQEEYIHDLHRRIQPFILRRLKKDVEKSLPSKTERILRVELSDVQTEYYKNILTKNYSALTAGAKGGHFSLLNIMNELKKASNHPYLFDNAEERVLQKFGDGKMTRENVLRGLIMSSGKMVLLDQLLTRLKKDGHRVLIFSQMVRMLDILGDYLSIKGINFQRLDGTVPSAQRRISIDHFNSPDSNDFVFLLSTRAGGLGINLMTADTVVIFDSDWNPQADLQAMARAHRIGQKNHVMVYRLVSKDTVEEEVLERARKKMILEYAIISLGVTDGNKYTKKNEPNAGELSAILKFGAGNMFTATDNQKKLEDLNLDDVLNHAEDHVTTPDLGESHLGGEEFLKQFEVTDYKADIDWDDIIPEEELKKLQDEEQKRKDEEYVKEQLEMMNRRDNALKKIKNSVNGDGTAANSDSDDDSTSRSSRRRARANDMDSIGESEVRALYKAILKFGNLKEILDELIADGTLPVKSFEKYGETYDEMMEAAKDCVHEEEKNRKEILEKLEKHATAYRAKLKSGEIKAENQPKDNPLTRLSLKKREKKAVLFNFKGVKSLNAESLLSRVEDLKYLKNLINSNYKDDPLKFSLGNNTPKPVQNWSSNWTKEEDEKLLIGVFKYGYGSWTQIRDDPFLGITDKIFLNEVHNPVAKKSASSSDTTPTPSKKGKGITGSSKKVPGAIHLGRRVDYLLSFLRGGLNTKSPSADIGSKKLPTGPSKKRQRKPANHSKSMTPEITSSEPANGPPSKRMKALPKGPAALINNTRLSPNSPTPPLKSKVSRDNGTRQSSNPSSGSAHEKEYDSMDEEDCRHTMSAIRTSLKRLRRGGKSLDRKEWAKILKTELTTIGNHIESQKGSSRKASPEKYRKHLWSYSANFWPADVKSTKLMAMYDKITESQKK
Sequence of Protein translocase subunit SecA (Escherichia coli (strain K12)) (P10408 whole entry): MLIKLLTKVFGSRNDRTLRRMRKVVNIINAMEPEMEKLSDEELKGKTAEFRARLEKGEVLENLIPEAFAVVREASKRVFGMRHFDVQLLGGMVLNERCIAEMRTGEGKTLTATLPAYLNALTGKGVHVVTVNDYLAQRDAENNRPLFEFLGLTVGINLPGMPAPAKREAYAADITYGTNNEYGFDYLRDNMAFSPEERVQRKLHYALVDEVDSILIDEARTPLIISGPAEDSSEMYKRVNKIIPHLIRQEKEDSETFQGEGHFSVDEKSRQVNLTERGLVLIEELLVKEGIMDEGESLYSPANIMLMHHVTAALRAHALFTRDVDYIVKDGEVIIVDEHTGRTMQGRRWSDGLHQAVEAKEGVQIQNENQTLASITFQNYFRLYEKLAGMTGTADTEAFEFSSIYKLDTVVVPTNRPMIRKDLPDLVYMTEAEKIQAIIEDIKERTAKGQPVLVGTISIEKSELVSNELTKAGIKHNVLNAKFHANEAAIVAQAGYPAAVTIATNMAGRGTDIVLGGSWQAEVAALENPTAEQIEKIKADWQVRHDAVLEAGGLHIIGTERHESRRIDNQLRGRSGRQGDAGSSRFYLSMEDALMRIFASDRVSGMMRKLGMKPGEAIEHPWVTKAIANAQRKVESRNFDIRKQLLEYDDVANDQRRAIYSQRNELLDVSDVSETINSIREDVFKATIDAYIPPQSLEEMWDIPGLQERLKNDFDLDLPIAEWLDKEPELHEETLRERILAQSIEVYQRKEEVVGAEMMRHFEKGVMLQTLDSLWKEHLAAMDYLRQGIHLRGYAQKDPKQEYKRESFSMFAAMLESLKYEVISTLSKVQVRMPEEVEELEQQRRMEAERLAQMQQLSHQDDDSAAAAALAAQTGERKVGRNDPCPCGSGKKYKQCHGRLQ
Sequence of Sialic acid-binding Ig-like lectin 9 (Homo sapiens) (Q9Y336 whole entry): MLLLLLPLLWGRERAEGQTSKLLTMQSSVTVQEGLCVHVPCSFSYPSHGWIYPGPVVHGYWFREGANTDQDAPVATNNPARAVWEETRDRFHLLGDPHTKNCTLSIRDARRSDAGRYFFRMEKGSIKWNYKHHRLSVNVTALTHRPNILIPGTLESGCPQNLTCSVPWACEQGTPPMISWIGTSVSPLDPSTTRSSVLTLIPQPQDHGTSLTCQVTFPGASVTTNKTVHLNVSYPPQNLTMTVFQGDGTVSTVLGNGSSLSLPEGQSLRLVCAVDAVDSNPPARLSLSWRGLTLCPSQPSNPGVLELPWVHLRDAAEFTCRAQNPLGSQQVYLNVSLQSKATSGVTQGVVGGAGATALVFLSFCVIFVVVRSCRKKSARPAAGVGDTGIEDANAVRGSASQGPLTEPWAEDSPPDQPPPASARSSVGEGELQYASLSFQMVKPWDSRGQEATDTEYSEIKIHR

Turning to `COc1ccc([C@@H]2CN(C(=O)CCC(F)(F)F)C[C@H]2NC(C)=O)cc1`, the Percent Effect in assay [1] was -3.18%; in assay [2], 2.67%; in assay [3], 0.154%; in [4], -0.127%; with Trypanosoma cruzi it was -2.63%; in [5], 2.6%. Also, the Percent Effect in assay [6] is 16.7%; in the assay filed under Homo sapiens, 1.55%; in assay [7], 6.01%; in assay [8] it was 8.64%; in assay [9], -6.25%.

Consider `CCN(CC)c1ccc(C(=O)N(C)Cc2c(C)noc2C)cn1`, for which the Percent Effect in assay [1] is -4.04%; in [2], 10.5%; in assay [3], -4.84%; in [4], -2.69%; with Trypanosoma cruzi, -7%; in assay [5] it was 10.1%. The Percent Effect in assay [6] is -5.84%; in the assay filed under Homo sapiens it was 10.8%; in [7], 3.45%; in assay [8] it was 11.1%; in assay [9], -1.15%.

In the case of `CCOC(=O)c1sc2ccsc2c1CN`, the Percent Effect in assay [1] was -2.04%; in assay [2] it was -5.41%; in assay [3], -6.96%; in assay [4] it was -0.173%; in the assay on Trypanosoma cruzi it was -5.29%; in assay [5], 3.88%. The Percent Effect in assay [6] is -7.36%; in the assay listed under Homo sapiens, 20.9%; in assay [7], 0%; in [8] it was -1.22%; in assay [9], 5.83%.

As to `Cc1ccc(C)c(-c2csc(N)c2C#N)c1`, the Percent Effect in assay [1] was -2.81%; in [2], -1.33%; in assay [3] it was -2.97%; in assay [4], 7.24%; in the assay with Trypanosoma cruzi, 0.589%; in assay [5] it was -10%. In addition, the Percent Effect in assay [6] was 4.99%; in the assay listed under Homo sapiens, 14.2%; in assay [7], -12.7%; in [8] it was -12.8%; in assay [9] it was 2.05%.

With `CC(=O)c1c(F)cccc1N1CCC(Cc2cccnc2)CC1`, the Percent Effect was -2.45% in assay [1]; 8.22% in [2]; -4.3% in assay [3]; 3.69% in [4]; 6.15% with Trypanosoma cruzi; 2.4% in [5]. Moreover, the Percent Effect in assay [6] was -1.46%; in the assay listed under Homo sapiens, 57.7%; in assay [7], 7.29%; in [8] it was 13.6%; in assay [9], -9.38%.

As to `Cc1cccc(C(=O)N2C[C@@H]3CCN(c4cccnc4)C[C@@H]3C2)c1`, the Percent Effect is -6.42% in assay [1]; 2.67% in assay [2]; 9.98% in assay [3]; -2.65% in [4]; -1.38% in the assay with Trypanosoma cruzi; 0.233% in assay [5]. The Percent Effect in assay [6] is 1.67%; in the assay listed under Homo sapiens it was 16.4%; in assay [7], 1.06%; in [8], -3.85%; in assay [9], -3.21%.

Take `COc1c(CNCc2ccc(CN(C)C)cc2)c(C)nn1C`: the Percent Effect was 3.12% in assay [1]; -1.27% in assay [2]; 3.93% in [3]; 0.303% in assay [4]; 3.79% in the assay with Trypanosoma cruzi; 4.95% in assay [5]. The Percent Effect is 9.26% in [6]; -11.7% in the assay listed under Homo sapiens; -3.12% in assay [7]; 2.53% in assay [8]; -2.72% in assay [9].

Consider `c1cnn(CC2CN(c3ncnc4ccsc34)CCO2)c1` (stereo not drawn), for which the Percent Effect is -5.02% in assay [1]; 2.7% in assay [2]; 14.2% in assay [3]; -3.02% in assay [4]; -4.69% with Trypanosoma cruzi; 0.833% in assay [5]. For the same molecule, the Percent Effect in assay [6] was 19.5%; in the assay listed under Homo sapiens it was 69.8%; in assay [7], 4.95%; in assay [8], 11%; in assay [9] it was 0.323%.
